Compound activity from PubChem.
Shown are actives, neighbours in structure and some others; about 3.4% of the full set was active somewhere.
TEAD-YAP inh: TEAD-YAP interaction inhibition, primary screen, TEAD-YAP interaction inhibitor project, luminescence, HEK-TIYL cells | TEAD-Gal4/YAP UAS-luciferase luminescence | inhibition, % at 9.12 µM | 640,000 tested, 1.4% active; in the data active = inhibition above about 32%;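 also: 0% = median of test compound wells and 100% = reference inhibitor wells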
FBW7 activator: FBW7 E3 ligase activators, primary screen, biochemical, AlphaScreen, human | F-box/WD repeat-containing protein 7 (Homo sapiens), Q969H0 | AlphaScreen FBW7–phospho-cyclin E peptide binding, activator screen | normalized activity (activation), % at 26.1 µM | 650,000 tested, 0.13% active | AID 1259310, 2017; in the data active = normalized activity above about 1.9%;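 also: purified mutant Fbw7 with reduced substrate affinity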
MITF inh: MITF inhibitors, primary screen, biochemical, AlphaScreen, human; Microphthalmia-associated transcription factor (Homo sapiens), O75030; AlphaScreen MITF homodimerization, bead proximity signal; inhibition, % at 2.6 µM; 650,000 tested, 0.91% active; AID 1259374, 2018; in the data active = inhibition above about 50%;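 also: 0% = vehicle wells with protein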
Target sequence (O75030 whole entry, looked up): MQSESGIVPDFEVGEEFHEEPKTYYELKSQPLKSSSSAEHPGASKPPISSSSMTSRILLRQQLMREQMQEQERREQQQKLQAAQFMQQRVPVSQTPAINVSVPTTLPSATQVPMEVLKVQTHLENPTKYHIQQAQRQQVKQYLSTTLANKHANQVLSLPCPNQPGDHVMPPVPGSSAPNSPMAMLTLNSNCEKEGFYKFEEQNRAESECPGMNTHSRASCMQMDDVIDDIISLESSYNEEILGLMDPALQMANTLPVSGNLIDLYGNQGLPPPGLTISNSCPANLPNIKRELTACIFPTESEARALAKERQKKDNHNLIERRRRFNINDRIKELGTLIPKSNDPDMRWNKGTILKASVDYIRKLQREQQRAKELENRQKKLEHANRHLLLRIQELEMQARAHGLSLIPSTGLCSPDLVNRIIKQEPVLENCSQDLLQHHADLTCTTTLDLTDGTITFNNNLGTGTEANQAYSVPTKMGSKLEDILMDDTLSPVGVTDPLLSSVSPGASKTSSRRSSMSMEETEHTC
GPR151 ag: activators of human GPR151, primary screen, cell-based, PathHunter beta-arrestin, luminescence; activation, % at 11.2 µM; PathHunter beta-arrestin GPR151 cells; 650,000 tested, 1% active; G-protein coupled receptor 151 (Homo sapiens), Q8TDV0; in the data active = activation above about 4.9%;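 also: 0% = median of compound wells and 100% = cells with positive control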
GPR151 conf act: GPR151 activators, triplicate retest, confirmation, cell-based, PathHunter beta-arrestin, luminescence; activation, % at 11.2 µM; GPR151 PathHunter beta-arrestin cells, 90 min; % of EA-reagent control over plate median; AID 1508609, 2020; 6,700 tested, under 10 active; shares compounds with GPR151 ag;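 active = mean percent activation across replicates above the confirmation screen cutoff of 4.91%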
GPR119 ag: GPR119 activators in beta-arrestin cells, counter-screen for GPR151 activator project, cell-based, PathHunter beta-arrestin, luminescence, triplicate. shares compounds with GPR151 ag. 90 min; 0 = compound-well median, 100 = enzyme-acceptor control. activation, % at 11.2 µM. 6,700 tested, 0.3% active. AID 1508611, 2020;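 active = mean percent activation in the counterscreen above 29.09%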;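 also: counterscreen on off-target GPR119 to flag nonselective hits from the GPR151 activator screen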
Active calls of the source: *; / = no result shown; ! = repeats disagree.

SMILES | TEAD-YAP inh | FBW7 activator | MITF inh | GPR151 ag | GPR151 conf act | GPR119 ag
Cc1ccnc(NC(c2ccc(O)cc2)c2ccc3cccnc3c2O)c1 (stereo not drawn) | -5 | -1 | 27 | 0 | / | /
O=C(Nc1ccc(C(=O)Nc2ccc(Cl)cc2)cc1)c1ccc(Cl)cc1 | 2 | 0 | 14 | 1 | / | /
COCCNCCCOc1c(C)cccc1C(C)(C)C | 5 | 0 | 19 | 0 | / | /
CC1CC(C)CN(C(=O)c2cnc3sccn3c2=O)C1 (stereo not drawn) | 0 | 1 | 20 | 1 | / | /
COc1ccccc1Nc1nc(Cl)ccc1[N+](=O)[O-] | -9 | 0 | 1 | 5.0* | 0 | 2
O=[N+]([O-])c1cccc(CN2CCCCCCC2)c1 | -13 | 0 | 42 | -1 | / | /
COc1ccc(/C(=N/O)C(C)(C)NO)cc1 | 7 | 0 | -2 | 5.1* | -1 | -2
O=CN1CCN(C(=O)COc2ccc(Br)cc2)CC1 | 1 | 0 | -10 | 1 | / | /
O=C(N/N=C/c1cc([N+](=O)[O-])ccc1O)C12CC3CC(CC(C3)C1)C2 | 4 | 0 | 0 | 5.1* | 0 | 7
O=C(Cn1nnc(-c2ccccc2Cl)n1)Nc1ccccc1Cl | 9 | 0 | 2 | 4.9* | 1 | -2
CN(C)CCNC(=O)C(=O)NCC1OCCN1S(=O)(=O)c1cccs1 (stereo not drawn) | 6 | 1 | -16 | 6.3* | 0 | 4
Cc1ccc(NC(=O)c2n[nH]c3ccccc23)cc1Cl | -38 | 0 | 4 | -4 | / | /
Cc1[nH]n(-c2ccccc2)c(=S)c1/C=N/c1ccccn1 | 6 | 0 | -8 | 5.9* | 0 | 5
O=S(=O)(/C=C/c1ccccc1)N1CCCC(N2CCN(c3ccccc3)CC2)C1 (stereo not drawn) | 20 | 0 | 1 | 5.6* | 0 | 6
CCOC(=O)C1CCCCN1Cc1ccc(OC)c(C)c1OC (stereo not drawn) | 0 | 0 | 42 | 0 | / | /
CCC(CC)C(=O)Nc1nnc(SCC(=O)Nc2nnc(C)s2)s1 | 1 | 0 | 4 | 4.9* | -1 | 6
CCCOc1ccccc1CNC(C)(C)C | -13 | 0 | -22 | 9.3* | 1 | 3
COCCn1c(=NC(=O)CCS(=O)(=O)c2ccccc2)sc2cc(OC)ccc21 | 1 | 0 | 2 | 6.7* | 0 | 6
CC(C)CS(=O)(=O)Nc1ccc2c(c1)CCCN2S(=O)(=O)c1ccc(F)cc1 | -10 | 0 | -4 | 5.2* | 0 | -2
CN(C)c1ccc(/C=C/c2ccc(-c3ccccc3)cc2)cc1 | -13 | 0 | -7 | 0 | / | /
O=C(CC(=O)N/N=C/c1c(F)cccc1Cl)NCCc1ccccc1 | 0 | 0 | -5 | 5.6* | 1 | 0
Cc1ccc(-c2csc(/C(C#N)=C/c3ccc(I)cc3)n2)c(C)c1 | 4 | 0 | -2 | 0 | / | /
COC(=O)c1cccc(NC(=O)COc2cc(C)ccc2C(C)(C)C)c1 | 2 | 0 | 14 | 0 | / | /
CC(=O)Nc1cc(C(=O)c2ccccc2)ccc1N1CCOCC1 | 4 | 0 | -1 | 6.1* | 1 | -4
CCOC(=O)c1cc2c(c(CSc3nc4ccccc4c(=O)n3Cc3ccc4c(c3)OCO4)c1)OCOC2 | -7 | 0 | -7 | 4.9* | 3 | 10
SMILES | TEAD-YAP inh | FBW7 activator | MITF inh | GPR151 ag | GPR151 conf act | GPR119 ag
O=C(Cc1cccc(C(F)(F)F)c1)Nc1ccccc1 | 10 | 0 | -19 | 1 | / | /
Cc1ccc(Cl)cc1NC(=O)Cn1cnc2c(-c3ccccc3)csc2c1=O | 1 | 0 | 1 | 7.3* | -1 | -1
O=C(Nc1ccc(S(=O)(=O)NC2CCCCC2)cc1)Nc1cccc(Cl)c1 | 8 | 0 | 13 | 5.1* | 0 | 11
Cc1c(C#N)c2nc3c(c(-c4ccccc4)c2n1-c1ccccc1)CCCC3 | 6 | 0 | -1 | 6.1* | 0 | -8
COc1ccc(C(CC(=O)O)NC(=O)COc2ccccc2)cc1OC (stereo not drawn) | -5 | 0 | -11 | -1 | / | /
Cc1ccc(S(=O)(=O)N2CCCc3ccccc32)cc1C | 2 | 0 | 2 | 0 | / | /
CCOc1ccc(C(=O)Cc2cc3cccc(OC)c3oc2=O)cc1 | -1 | 0 | 3 | -1 | / | /
O=S(=O)(c1ccc(Br)cc1)N1CCN(Cc2ccc(F)cc2)CC1 | 8 | 1 | 6 | -2 | / | /
COc1cc2[nH]c(=S)n(C3CC(C)(C)NC(C)(C)C3)c(=O)c2cc1OC | -2 | 0 | 11 | 7.2* | 0 | 9
Cc1ccc(S(=O)(=O)N2CCN(C3CCCCC3)CC2)cc1 | -7 | 0 | 30 | 1 | / | /
O=C(c1ccc(N2CCCCCC2)c([N+](=O)[O-])c1)N1CCOCC1 | -2 | 0 | 7 | -1 | / | /
Oc1ccc(/C=N/Nc2nnc3c(n2)[nH]c2ccccc23)cc1 | -31 | 0 | 23 | -1 | / | /
CCOC(=O)C1CCN(C(=O)CSCc2c(Cl)cccc2Cl)CC1 | 3 | 0 | 2 | -1 | / | /
CCOC(=O)c1cnc2c(C)c(C)ccc2c1NCc1ccco1 | -10 | 0 | 6 | 3 | / | /
O=C(Nc1nc2ccccc2s1)c1cccc(Cl)c1Cl | -82 | 0 | 0 | -1 | / | /
CC(C)n1c(Nc2ccc3ncccc3c2)nc2c(NCCN3CCOCC3)ncnc21 | -4 | 0 | 14 | 6.4* | 0 | 0
Cc1c(C(=O)OCC2CCCO2)[nH]c2c1C(=O)CC(c1ccc(F)cc1)C2 (stereo not drawn) | 9 | 0 | -4 | 2 | / | /
CCCN(CCC)CCNS(=O)(=O)c1ccc2c(c1)oc(=O)n2C | -5 | 0 | 6 | 7.6* | 0 | 8
CC1=NC2(CCN(C(=O)NC(C)C)CC2)N=C1c1ccccc1 | -5 | 0 | 11 | 9.1* | 0 | -6
C=CCn1c(COc2cccc(C)c2C)n[nH]c1=S | 4 | 0 | 4 | 5.0* | 0 | 1
C=CCn1c(=O)c2c(nc3n(-c4cccc(Cl)c4)c(C)c(C)n23)n(C)c1=O | -5 | 0 | -1 | 6.3* | -1 | -3
CCCNC(=O)CSc1nccn1Cc1ccc(F)cc1 | -4 | 0 | -10 | 5.7* | 1 | 11
CC(=O)Nc1ccc(NC(=O)c2cccc(N3CCCC3CO)n2)cc1 (stereo not drawn) | 9 | 0 | -6 | 5.6* | 0 | -4
COc1cc(C#N)c(NC(=S)N2CCCC2)cc1OC | -1 | 0 | 7 | 5.4* | -1 | -3
